From PubChem BioAssay (NCATS)
Records with an inconclusive call do not appear. Entries that show only a call come without a potency. The source made the active and inactive calls. Calls come from the whole dose curve; as a rule, active = well fitted inhibition curve with a large enough effect; inconclusive = small, poorly fitted or top-dose-only effect; inactive = no such curve, though single readings can be large or run the other way.

Assay: P-glycoprotein substrates identified in KB-3-1 adenocarcinoma cell line, qHTS therapeutic library screen (AID 1346986); note: nearly all actives have a fitted effect of over 60% in size
Conditions: KB-3-1 parental cells viability, CellTiter-Glo, 72 h; series mostly up to 44.5 µM
Summary of the method: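 Dose-response cytotoxicity, KB-3-1 vs P-gp-high KB-8-5-11, no colchicine in assay medium. Read: CellTiter-Glo at 72 h.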

Q: Which Potency does the source give for CCCc1[nH]nc2c1C(c1cc(Cl)cc(Cl)c1O)C(C#N)=C(N)O2 (stereo not given) here?
A: inactive

Q: Which Potency does the source give for Nc1ncnc2c1c(COc1cccc(Cl)c1)nn2C1CCOCC1 here?
A: inactive

Q: With CN(C)CC(c1ccc(O)cc1)C1(O)CCCCC1 (stereo not given) as the compound, how does the Potency read?
A: inactive

Q: Which Potency does the source give for CC(=O)NC(C(=O)OC1CCC(C)(C)C2CC=C3C(=O)OCC3C12C)C(C)C (stereo not given) here?
A: inactive

Q: With C=CC1(C)CC2CCC3C(C)(C(=O)O)CCCC3(C)C2=CC1=O (stereo not given) as the compound, how does the Potency read?
A: inactive

Q: For COc1cc(OC)cc(-c2ccc3c(-c4ccc(F)cc4)[nH]nc3n2)c1, which Potency is on record?
A: inactive

Q: Which Potency does the source give for C=C1CCc2occ(C)c2[C@H]2[C@H]1[C@@]13O[C@@]1(C[C@@H](C)[C@H]3OC(C)=O)[C@H]1O[C@@]21C here?
A: inactive

Q: Which Potency does the source give for N=C(N)c1ccc2nc(-c3cc(CC(=O)NC(CC(=O)O)C(=O)O)cc(-c4cc(S(N)(=O)=O)ccc4O)c3O)[nH]c2c1 (stereo not given) here?
A: inactive

Q: Which Potency does the source give for CC1CC=C2C1CC1(O)C(=O)CC2(C)C1(C)CO (stereo not given) here?
A: inactive

Q: Which Potency does the source give for CC[C@@H](Nc1c(Nc2cccc(C(=O)N(C)C)c2O)c(=O)c1=O)c1ccc(C)o1 here?
A: inactive

Q: With CC(C)NC(=O)c1ccc(C#Cc2ccncc2)cn1 as the compound, how does the Potency read?
A: inactive

Q: For Cc1ccc(C)c(S(=O)(=O)n2cnc3ccccc32)c1, which Potency is on record?
A: inactive

Q: With Cc1[nH]c2ccccc2c1CC(=O)N[C@@H](Cc1ccccc1)C(=O)N(C)c1ccccc1 as the compound, how does the Potency read?
A: inactive

Q: With CC1(C)CCCC2(C)c3c4c(c(=O)oc(=O)c3=CCC12)=CCC1C(C)(C)CCCC41C (stereo not given) as the compound, how does the Potency read?
A: inactive

Q: Which Potency does the source give for C=CC(C)(O)CC/C=C(\C)C(=O)O[C@@H]1[C@@H](O)[C@H](OC(C)(C=C)CC/C=C(\C)C(=O)O)O[C@H](CO)[C@H]1OC(=O)/C(C)=C/CCC(C)(O)C=C (stereo not given in full) here?
A: inactive
